Assay outcomes deposited in PubChem BioAssay by Broad Institute.
MITF inhib: inhibitors of MITF, primary screen, MITF inhibitor project, cell-based, luminescence; TRPM1 promoter luciferase, 24 h; inhibition, % (test concentration not listed); 37,000 tested, 0.28% active; AID 2240, 2010; in the data active = inhibition above about 85%; inconclusive = no clear call, values can overlap the other calls; inactive = below about 68%;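 note: human melanocyte line stably carrying TRPM1 promoter luciferase reporter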
NOMO-1 viab: NOMO-1 AML cell viability reduction, primary screen, STK33 inhibitor project, CellTiter-Glo luminescence. NOMO-1 AML viability, 72 h. inhibition, % (concentration not given with the values). 37,000 tested, 7.5% active. AID 2330, 2010; in the data active = inhibition above about 80%; inconclusive = no clear call, values can overlap the other calls
Hedgehog inh: Hedgehog pathway signaling inhibitors, primary screen, luminescence, Shh-LIGHT2 cells, Gli-luciferase; Shh-LIGHT2 Gli-luciferase reporter, 30 h; inhibition, % (concentration not given with the values); 22,000 tested, 2.1% active; AID 2313, 2010;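 active = mean inhibition across valid replicates above about 65%, limit read from the data; inconclusive = mean under the limit, yet half or more replicates past it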;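 note: pathway switched on by Shh-conditioned medium diluted 1 in 25 in low serum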
The depositor's hits bear a star; ? = inconclusive; . = no result given. Shown are actives, neighbours in structure and some others; about 7.9% of the full set was active somewhere.

SMILES	MITF inhib	NOMO-1 viab	Hedgehog inh
COc1ccc(S(=O)(=O)N(C)C[C@@H]2OCCCC[C@@H](C)Oc3ccc(NS(=O)(=O)c4ccc(Cl)cc4)cc3C(=O)N([C@H](C)CO)C[C@@H]2C)cc1	48	94*	14
COc1ccc(NC(=O)Nc2cccc3c2O[C@H](CN(C)Cc2ccc(Cl)c(Cl)c2)[C@@H](C)CN([C@H](C)CO)C3=O)cc1	-8	103*	4
CC(C)(C)C1CCc2c(sc3ncn(CC(=O)NCc4ccco4)c(=O)c23)C1 (stereo not given)	-10	25	.
O=C(CSc1nnc2scc(-c3ccccc3)n12)c1ccc2c(c1)OCCO2	-5	-3	.
O=C(CSc1nnnn1-c1ccccc1)Nc1ccc2c(c1)OCCO2	-33	-13	.
C[C@H](CO)N1C[C@H](C)[C@H](CN(C)C(=O)Nc2ccc3c(c2)OCO3)Oc2c(NC(=O)NC3CCCCC3)cccc2C1=O	-7	-7	-6
C[C@@H]1CN([C@H](C)CO)C(=O)c2cccc(NS(=O)(=O)c3cn(C)cn3)c2O[C@H]1CN(C)C(=O)NC1CCCCC1	-9	-19	8
Cc1ccc(S(=O)(=O)Nc2ccc3c(c2)CC(=O)N([C@@H](C)CO)C[C@H](C)[C@@H](CN(C)Cc2ccc(Cl)c(Cl)c2)O3)cc1	25	128*	?
CC(=O)OCC(=O)[C@@]1(O)CCC2C3C[C@H](C)C4=CC(=O)C=CC4(C)C3[C@@H](O)CC21C (stereo not given in full)	-14	-14	41
O=C1N=C(c2cccc(O)c2)c2ccccc2Nc2ccccc21	10	31	86*
C[C@H](CO)N1C[C@H](C)[C@H](CN(C)Cc2ccc(C(=O)Nc3ccccc3N)cc2)Oc2c(NS(=O)(=O)c3ccc(Cl)cc3)cccc2C1=O	43	121*	.
C[C@H](CO)N1C[C@H](C)[C@H](CN(C)Cc2ccc(Cl)c(Cl)c2)Oc2ccc(NS(=O)(=O)c3ccc(F)cc3)cc2C1=O	-4	22	-1
C[C@H]1CN([C@@H](C)CO)C(=O)c2cc(NC(=O)C3CC3)ccc2O[C@H]1CN(C)Cc1ccc(C(F)(F)F)cc1	-3	25	.
C[C@@H]1CN([C@H](C)CO)C(=O)c2cc(NC(=O)Nc3ccc(C(F)(F)F)cc3)ccc2O[C@@H]1CN(C)Cc1ccc(-c2ccccc2)cc1	5	-12	-21
Cc1ccc(C)c(NC(=O)CN(c2ccc(F)c(Cl)c2)S(C)(=O)=O)c1	8	28	.
COc1cc(OC)c2c(=O)c(O)c(-c3ccc(OC)c(OC)c3)oc2c1	-13	102*	43
C/C(=C\CC[C@@H](C)[C@H]1CC(O)[C@@]2(C)C3CC[C@H]4C(C)(C)[C@@H](O[C@@H]5OC(COC6OC(CO)C(O)C(O)C6O)C(O)C(O)C5O)CC[C@@]45C[C@@]35CC(O)[C@]12C)C(=O)OC1OC(CO)C(O)C1O (stereo not given in full)	3	28	-7
CC(O)CC(=O)c1cc(O)ccc1O (stereo not given)	3	-1	-8
COC(=O)c1ccccc1NC(=O)CNC(=O)c1ccccc1F	-30	2	.
C[C@@H]1CN([C@H](C)CO)C(=O)Cc2cc(NC(=O)Nc3ccccc3)ccc2O[C@H]1CN(C)Cc1ccc(-c2ccccc2)cc1	1	4	-29
COc1ccc(S(=O)(=O)Nc2ccc3c(c2)CC(=O)N([C@H](C)CO)C[C@@H](C)[C@H](CN(C)Cc2ccc(Cl)c(Cl)c2)O3)cc1	12	112*	37
C[C@H](CO)N1C[C@H](C)[C@@H](CN(C)Cc2ccc(-c3ccccc3)cc2)Oc2ccc(NS(=O)(=O)c3ccc(Cl)cc3)cc2C1=O	2	62	27
C[C@@H]1CN([C@H](C)CO)C(=O)Cc2cc(NC(=O)Nc3ccc(F)cc3)ccc2O[C@H]1CN(C)Cc1ccc(-c2ccccc2)cc1	5	127*	0
COc1ccc(NC(=O)c2ccc3c(=O)n(CCc4ccccc4)c(=S)[nH]c3c2)cc1	-5	-8	36
COc1ccc(S(=O)(=O)N(C)C[C@@H]2Oc3ccc(NC(=O)Nc4ccc(F)cc4)cc3CC(=O)N([C@H](C)CO)C[C@@H]2C)cc1	10	33	.
CC(=O)c1ccc(N2CCN(C(=S)Nc3ccc(S(=O)(=O)Nc4ncccn4)cc3)CC2)cc1	-10	26	.
C[C@H]1CN([C@@H](C)CO)C(=O)Cc2cc(NC(=O)Nc3ccc(F)cc3)ccc2O[C@@H]1CN(C)Cc1ccc(Oc2ccccc2)cc1	9	107*	18
C[C@H]1CN([C@@H](C)CO)C(=O)Cc2cc(NC(=O)CCCCCC(=O)Nc3ccccc3N)ccc2O[C@@H]1CN(C)Cc1ccc(Cl)c(Cl)c1	13	92*	.
O=C(CCN1C(=O)C2C3c4ccccc4C(c4ccccc43)C2C1=O)Oc1ccccc1[N+](=O)[O-] (stereo not given)	-13	0	.
C[C@@H]1CN([C@H](C)CO)C(=O)c2cccc(NC(=O)C3CCOCC3)c2O[C@@H]1CN(C)CC1CCCCC1	-5	6	-92
